The results in this text go back to PubChem BioAssay (NCI).

About 83,000 compounds went through this panel and 20% of them were active in at least one assay; those are over-represented in the sample as a whole.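 Results are percent growth after 48 hours of single-concentration exposure. 100 means growth as in untreated cells, lower positive values show inhibition; negative values down to -100 show cell death.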 Unmarked numbers belong to inactive results. Calls of active or inactive are those of the source. The calls were made as follows: active = growth percent below 10; inactive = the rest.

What all share (assay): NCI-60 one-dose screen, 48 h (100 = growth as untreated, 0 = no growth, -100 = all killed)
Holding throughout (conditions): 10 µM unless noted

Assay [1] relates to SK-MEL-2 melanoma.
The test system of assay [2] is EKVX NSCLC.
Assay [3] has as its system SN12C renal.
The test system of assay [4] is UO-31 renal.
Assay [5] deals with TK-10 renal.
Assay [6] deals with ACHN renal.
For assay [7], the system named is CAKI-1 renal.
The subject of assay [8] is A498 renal.
In assay [9] the test system is CCRF-CEM leukemia.
The test system of assay [10] is MOLT-4 leukemia.
Assay [11] deals with SR leukemia.
Assay [12] deals with OVCAR-8 ovarian.
The subject of assay [13] is OVCAR-5 ovarian.
For assay [14], the system named is OVCAR-4 ovarian.
Assay [15] deals with SK-OV-3 ovarian.
Assay [16] has as its system IGROV1 ovarian.
Assay [17] relates to OVCAR-3 ovarian.
Assay [18] deals with HS 578T breast.
The subject of assay [19] is NCI/ADR-RES ovarian.
Assay [20] concerns RPMI-8226 leukemia.

Turning to `C#Cc1c(I)n(C2OC(CO[Si](C)(C)C(C)(C)C)C3OC(C)(C)OC32)c(=O)[nH]c1=O` (stereo not drawn), the growth in [1] was 59.9%; in [2] it was 96.7%; in [3], 89.7%; in [4] it was -77.3% (active); in assay [5], -62.3% (active); in [6], 49.7%. For the same molecule, the growth is 74.2% in assay [7]; 102% in assay [8]; -29.7% (active) in assay [9]; -25.5% (active) in assay [10]; -41.8% (active) in assay [11]; 97.8% in assay [12]. For the same molecule, the growth in [13] was 91.9%; in assay [14], 88.9%; in assay [15] it was 107%; in assay [16], 36.6%; in assay [17], -40.2% (active); in assay [18], 5.41% (active). The growth in assay [19] was 89.6%.

In the case of `O=C1C2C(c3cccs3)C=C(c3ccc(Cl)cc3)N2C(=S)N1c1ccccc1` (stereo not drawn), the growth in assay [1] is 102%; in assay [2], 109%; in assay [3] it was 95.8%; in assay [4], 71.4%; in assay [5], 116%; in assay [6] it was 95.5%. For the same molecule, the growth was 91.3% in assay [7]; 88.6% in assay [8]; 98.3% in assay [9]; 95.4% in [10]; 97.6% in assay [11]; 97.8% in assay [12]. The growth in assay [13] was 96.5%; in [14], 98.1%; in [15] it was 109%; in [16] it was 93.2%; in assay [17], 104%; in [18], 92.2%. Further, the growth in assay [19] was 103%.

Take `Cc1ccc(C2(C)NC(=O)N(CC(=O)Nc3cccc(C)c3)C2=O)cc1` (stereo not drawn): the growth in [1] is 84.9%; in [2], 101%; in [3], 100%; in assay [4], 82%; in assay [5], 106%; in [6], 98.6%. Further, the growth in assay [7] is 112%; in assay [8], 123%; in [9], 112%; in assay [10], 80.4%; in assay [11] it was -22.7% (active); in [12] it was 105%. Besides, the growth was 97.1% in assay [13]; 99.3% in assay [14]; 97.6% in [15]; 105% in [16]; 111% in [17]; 102% in assay [18]. The growth in assay [19] was 94.8%.

Take `CN(C)CCOc1ccc(/C(=C(/CCCCCCCCCC[P+](c2ccccc2)(c2ccccc2)c2ccccc2)c2ccccc2)c2ccccc2)cc1`: the growth is -75.9% (active) in [1]; -86.1% (active) in assay [2]; -86.2% (active) in [3]; -90.3% (active) in [4]; -82.7% (active) in assay [5]; -95.8% (active) in assay [6]. For the same molecule, the growth in assay [7] is -93.2% (active); in [8], -92.9% (active); in [9], -56% (active); in [10], -60% (active); in [11] it was -53.4% (active); in [12] it was -53.5% (active). Moreover, the growth in assay [13] was -97.2% (active); in assay [14], -81.6% (active); in [15] it was -81% (active); in assay [16], -76.5% (active); in assay [17], -93.9% (active); in [18], -36.4% (active). Also, the growth in assay [19] was -69% (active).

With `CCOc1cc(\C=N/N=C(N)/C(N)=N\N=C/c2ccc(O)c(OCC)c2)ccc1O`, the growth in [1] is 126%; in assay [2], 106%; in assay [3], 101%; in assay [4], 88.7%; in assay [5] it was 127%; in [6], 96.5%. Besides, the growth in assay [7] is 94.5%; in assay [8], 106%; in assay [9], 49.7%; in assay [10] it was 59.2%; in assay [11], 88.8%; in [12], 67.9%. Also, the growth was 115% in assay [13]; 105% in assay [14]; 113% in assay [15]; 129% in assay [16]; 113% in assay [17]; 113% in assay [18]. Also, the growth in assay [19] is 98.7%.

As to `O=C(COc1ccc(/C=C2\Oc3ccccc3C2=O)cc1)Nc1nccs1`, the growth in assay [1] is 93.6%; in [2], 84%; in assay [3], 90.3%; in assay [4], -39.8% (active); in assay [5] it was 134%; in [6], 107%. Further, the growth is 68.9% in assay [7]; 116% in [8]; 0% (active) in assay [9]; 42.3% in assay [10]; 0% (active) in assay [11]; 41.8% in assay [12]. Moreover, the growth in assay [13] was 91.8%; in assay [14], 90.3%; in assay [15] it was 125%; in assay [16], -13.3% (active); in [17], 97.2%; in [18], 107%. Further, the growth in assay [19] is 91.6%.

For the molecule `O=C(/C=C/c1ccc([N+](=O)[O-])cc1)c1cccc(Nc2nc(Nc3ccccc3)nc(Nc3ccccc3)n2)c1`, the growth in assay [1] was 37.5%; in [2], 65.1%; in assay [3], 89.1%; in assay [4], 38.9%; in [5], 66.3%; in [6], 80%. In addition, the growth in assay [7] is 72.5%; in assay [9], 46.2%; in assay [10], 46.4%; in assay [11], 55.8%; in assay [20], -60.2% (active); in [12], 70.5%. In addition, the growth is 74.7% in assay [13]; 79.8% in assay [14]; 81% in [15]; 52% in assay [16]; 72.6% in assay [17]; 70.2% in assay [18]. Besides, the growth in [19] was 67.9%.
